# Counter-ions that a name gives are not always drawn.
# Tested on: Vibrio cholerae
# Experiment: growth AUC normalised to DMSO control (fraction of control); higher = less growth inhibition, active = hit call of the paper
# Conditions: 20 µM;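 active = AUC significantly below DMSO controls by Student t-fit with adjusted P under 0.01; inactive = not significantly reduced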
# In short: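 For the AUC endpoint, growth curves were integrated by the trapezoidal rule up to the exponential-to-stationary transition and normalised to DMSO controls on the same plate. The curves came from OD578 readings taken hourly for 24 h, in three biological replicates. Pathogens had been passaged anaerobically twice and inoculated at an OD578 of 0.01 into pre-reduced mGAM plates carrying 20 μM compound and 1% DMSO, sealed with breathable membranes. Medium for Haemophilus parainfluenzae also contained hemin and NAD.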
row,SMILES,growth AUC normalised to DMSO control
1,CN(C)[C@@H]1C(=O)C(C(N)=O)=C(O)[C@@]2(O)C(=O)C3=C(O)c4c(O)cccc4[C@@](C)(O)[C@H]3C[C@@H]12 [Tetracycline hydrochloride],0.0365 (active)
2,CC(Cc1ccc(O)cc1)NCC(O)c1cc(O)cc(O)c1 (centres undefined) [Fenoterol hydrobromide],1.01 (inactive)
3,Clc1ccc(C(OCCN2CCCCC2)c2ccccc2)cc1 (centres undefined) [Cloperastine hydrochloride],0.954 (inactive)
4,CC(O)(CS(=O)(=O)c1ccc(F)cc1)C(=O)Nc1ccc(C#N)c(C(F)(F)F)c1 (centres undefined) [Bicalutamide],1.1 (inactive)
5,CCN(C(C)=O)c1cccc(-c2ccnc3c(C#N)cnn23)c1 [Zaleplon],0.97 (inactive)
6,NCCCNCCSP(=O)(O)O [Amifostine],1.01 (inactive)
7,C[C@]12COC(=O)C[C@@H]1CC[C@@H]1[C@@H]2CC[C@@]2(C)[C@H]1CC[C@]2(C)O [Oxandrolone],1 (inactive)
8,Oc1cc(Cl)ccc1Oc1ccc(Cl)cc1Cl [Triclosan],0.184 (active)
9,C=CCN1CC[C@]23c4c5ccc(O)c4O[C@H]2C(=O)CC[C@@]3(O)[C@H]1C5 [Naloxone hydrochloride],1 (inactive)
10,CC(=O)OCC(=O)[C@H]1CC[C@H]2[C@@H]3CC[C@H]4C[C@H](O)CC[C@]4(C)[C@H]3C(=O)C[C@]12C [Alfadolone acetate],0.987 (inactive)
11,S=C(NC1CCCCC1)N1CCC(c2cnc[nH]2)CC1 [Thioperamide maleate],0.97 (inactive)
12,CN1CCN(C(=O)OC2c3nccnc3C(=O)N2c2ccc(Cl)cn2)CC1 (centres undefined) [Zopiclone],0.998 (inactive)
13,CN1C(=O)CCS(=O)(=O)C1c1ccc(Cl)cc1 (centres undefined) [Chlormezanone],1.01 (inactive)
14,CN(C)[C@@H]1C(=O)C(C(N)=O)=C(O)[C@@]2(O)C(=O)C3=C(O)c4c(O)cccc4[C@@](C)(O)[C@H]3[C@H](O)[C@@H]12 [Oxytetracycline dihydrate],0.0278 (active)
15,N[C@@H]1C[C@H]1c1ccccc1 [Tranylcypromine hydrochloride],1.01 (inactive)
16,NC(=O)C[S+]([O-])C(c1ccccc1)c1ccccc1 (centres undefined) [Modafinil],0.998 (inactive)
17,COc1ccc(C(=O)N2CCCC2=O)cc1 [Aniracetam],1.01 (inactive)
18,C[C@]12CCC(=O)C(O)=C1CC[C@@H]1[C@@H]2CC[C@]2(C)C(=O)CC[C@@H]12 [Formestane],1.01 (inactive)
19,CCC(=O)O[C@H]1CC[C@H]2[C@@H]3CCC4=CC(=O)CC[C@]4(C)[C@H]3CC[C@]12C [Testosterone propionate],1.04 (inactive)
20,CCNCC(O)c1cccc(O)c1 (centres undefined) [Etilefrine hydrochloride],0.995 (inactive)

row,SMILES,growth AUC normalised to DMSO control
1,CC(=O)OC1CN2CCC1CC2 (centres undefined) [Aceclidine hydrochloride],1.03 (inactive)
2,CN1[C@@H]2CC[C@H]1C[C@@H](OC1c3ccccc3CCc3ccccc31)C2 [Deptropine citrate],0.926 (inactive)
3,NC(=O)CN1CCCC1=O [Piracetam],0.992 (inactive)
4,CC(=O)[C@H]1CC[C@H]2[C@@H]3CC[C@H]4C[C@H](O)CC[C@]4(C)[C@H]3C(=O)C[C@]12C [Alfaxalone],0.964 (inactive)
5,"CCC1(c2ccc(N)cc2)CCC(=O)NC1=O (centres undefined) [Glutethimide, para-amino]",1.04 (inactive)
6,COc1ccc(Cc2nccc3cc(OC)c(OC)cc23)cc1OC [Papaverine hydrochloride],0.944 (inactive)
7,C[C@]12Cc3c[nH]nc3C[C@@H]1CC[C@@H]1[C@@H]2CC[C@@]2(C)[C@H]1CC[C@]2(C)O [Stanozolol],0.998 (inactive)
8,O=c1[nH]c2ccccc2n1C1CCN(CCCC(c2ccc(F)cc2)c2ccc(F)cc2)CC1 [Pimozide],1.07 (inactive)
9,"CN1CCC2(C)c3cc(O)ccc3N(C)C12 (single isomer, unassigned; (-)) [(-) Eseroline fumarate salt]",0.995 (inactive)
10,CC[C@@H](CO)NC(=O)[C@@H]1C=C2c3cccc4[nH]cc(c34)C[C@H]2N(C)C1 [Methylergometrine maleate],1.01 (inactive)
11,COc1ccc2c(c1)[C@]13CCCC[C@@H]1[C@H](C2)N(C)CC3 [Dextromethorphan hydrobromide monohydrate],0.955 (inactive)
12,O=P1(N(CCCl)CCCl)NCCCO1 (centres undefined) [Cyclophosphamide],1.04 (inactive)
13,CN1C[C@H](CNC(=O)OCc2ccccc2)C[C@@H]2c3cccc4c3c(cn4C)C[C@H]21 [Metergoline],0.893 (inactive)
14,O=[N+]([O-])O[C@H]1CO[C@H]2[C@@H]1OC[C@H]2O[N+](=O)[O-] [Isosorbide dinitrate],1.09 (inactive)
15,CCC(=O)O[C@@](Cc1ccccc1)(c1ccccc1)[C@@H](C)CN(C)C [Levopropoxyphene napsylate],1 (inactive)
16,CCCC[N+]1(C)[C@@H]2C[C@@H](OC(=O)[C@H](CO)c3ccccc3)C[C@H]1[C@@H]1O[C@@H]12 (some centres undefined) [N-Butylscopolammonium bromide],1.01 (inactive)
17,C[C@]12CC[C@H](O)C[C@H]1CC[C@@H]1[C@@H]2C[C@@H](O)[C@]2(C)[C@@H](C3=CC(=O)OC3)CC[C@]12O [Digoxigenin],1.03 (inactive)
18,OC(c1ccccc1)(c1ccccc1)C1CCNCC1 [Azacyclonol],0.967 (inactive)
19,CN1[C@@H]2C[C@@H](OC(=O)[C@H](CO)c3ccccc3)C[C@H]1[C@@H]1O[C@@H]12 [Scopolamine hydrochloride],1.06 (inactive)
